High-throughput results (PubChem BioAssay)
HCV inhibitor: blocks hepatitis C virus; Potency, µM (highest dose often 41.8 µM), for the others: at the top dose activity change, negative = inhibition, hits mostly inhibitors; Huh7.5.1 HCVcc-Cre infection, luciferase reporter, 44 h; 340,000 compounds, 3.4% hits; AID 651820; note: % is set by controls: 0 for no effect and ±100 for the full control effect
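Whole-lifecycle infectious HCVcc-Cre system; cells 1,000/well, compound then virus (~0.5 moi) added 4 h after plating, 44 h culture. Luciferase read 15 sec following 15 min substrate incubation, room temp.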
Pf growth 48h: P. falciparum growth inhibition at 48 hours (one generation). P. falciparum luciferase growth in erythrocytes, 48 h. Potency, µM (highest dose often 28.7 µM), for the others: top-dose activity change, negative = inhibition, actives largely listed as inhibitors. AID 504832. 310,000 compounds, 5.9% hits; note: % is set by controls: 0 for no effect and ±100 for the full control effect
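Firefly luciferase activity from engineered P. falciparum reports growth; inhibitors lower the luminescent signal. Cultures contained 2% hematocrit erythrocytes at 0.1% final parasitemia.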
VACV mCherry inh: inhibitors of vaccinia virus infection (mCherry reporter signal); Vaccinia virus mCherry reporter infection, fluorescence; Potency, µM (top dose mostly 36.5 µM), for inactives: at the top dose activity change, negative = inhibition, most hits filed as inhibitors; 310,000 compounds, 0.63% hits; AID 720579; calls by dose curve; tested in A549 cells; note: % is set by controls: 0 for no effect and ±100 for the full control effect; nearly all actives have a fitted effect of over 35% in size
NS1 inh: inhibitors of influenza NS1 protein function. Potency, µM (titrated, usually from 46.1 µM), without a hit: top-dose activity, positive = more growth. 270,000 compounds, 0.4% hits. AID 2326; calls by dose curve; note: actives are rising curves; nearly all actives have a fitted effect of over 50% in size
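Compounds were scored for reversing the slow growth caused by influenza A NS1 in S. cerevisiae, measured by optical density at 600 nm. Assay medium contained 2% galactose at pH 6.0; NS1-free yeast of the same strain were the positive control.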
Vaccinia Venus: vaccinia inhibition (Venus reporter); Vaccinia virus Venus reporter expression, fluorescence; 330,000 compounds, 0.46% hits; AID 720580; Potency, µM (highest dose often 36.5 µM), without a hit: at the highest dose activity change, negative = inhibition, usual class: inhibitors; calls by dose curve; tested in A549 cells; note: % is set by controls: 0 for no effect and ±100 for the full control effect; nearly all actives have a fitted effect of over 30% in size
Pf growth 96h: inhibits malaria parasite growth, 96 h; P. falciparum luciferase reporter growth, 96 h; Potency, µM (titrated, usually from 28.7 µM), inactives show top-dose activity change, negative = inhibition, most hits filed as inhibitors; 320,000 compounds, 6.9% hits; note: % is set by controls: 0 for no effect and ±100 for the full control effect
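Compounds incubated with erythrocytes infected by luciferase-expressing P. falciparum (2% hematocrit, 0.05% parasitemia final) for 96 hours, 37 C in 5% CO2. Growth inhibition scored as decreased luciferase luminescence.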
An asterisk follows results filed as active; i = inactive; ? = inconclusive; . = not tested or not shown; [ ] = another dose, or the depositor's remark. Sampled rows, rich in hits. Any-hit rate of the full collection: about 11%. Unless noted, calls come from the whole dose curve; as a rule, active = well fitted inhibition curve with a large enough effect; inconclusive = small, poorly fitted or top-dose-only effect, or another doubt; inactive = no such curve, though single readings can be large or run the other way. Potency is the fitted concentration of half-maximal effect.

SMILES	HCV inhibitor	Pf growth 48h	VACV mCherry inh	NS1 inh	Vaccinia Venus	Pf growth 96h
COc1ccc2c(c1)c1nnc(SCC(=O)N3C(C)CCCC3C)nc1n2C (stereo not given)	8.9µM*	?	.	-3%	.	?
Nc1ccccc1SC(CC(=O)c1ccccc1)c1ccccc1 (stereo not given)	.	.	-9%	.	-1%	.
COc1ccc(CCNC(=O)c2cccc(S(=O)(=O)N3CCCCCC3)c2)cc1	-19%	-32%	.	.	.	?
CSc1ccc(OCC(=O)Nc2ccc(N3CCOCC3)c(Cl)c2)cc1	10µM*	-16%	-9%	-11%	-23%	?
CN(CC(=O)NCc1ccc(F)cc1)S(=O)(=O)c1ccc2c(c1)c(=O)n(C)c(=O)n2C	5%	-32%	-5%[7.34 µM]	3%	7%[7.34 µM]	-3%
COc1ccccc1CCNC(=O)c1cc(-c2ccccn2)nc2ccccc12	11µM*	12%	-20%	.	-16%	?
COc1ccc(/C=N/NC(=O)c2c(C)nc3ccc(Br)cn23)cc1OC	-16%	8%	-26%[7.34 µM]	-2%	?	32%
CCOC(=O)Cc1csc(NC(=O)c2ccc(S(=O)(=O)N3CCCCC3)cc2)n1	-16%	32%	.	-8%	.	5.9µM*
COc1ccc(C(=O)n2c(-c3ccco3)nc3ccccc32)cc1	-12%	82%	?	-163%	?	2.1µM*
COc1cc2nc(N(C)C)nc(N)c2cc1OC	?	?	.	1%	-38%	8%
O=C(NCCC(=O)N1CCN(c2ccccn2)CC1)c1ccc(Br)cc1	-22%	0%	-9%	.	-7%	2%
Cc1oc(CSCCSCc2cc(C(=O)O)c(C)o2)cc1C(=O)O	18%	7%	.	?	.	15µM*
COc1ccc(NC(=O)N2c3ccc(OC)cc3C(C)=CC2(C)C)cc1	8%	14%	.	-5%	.	0%
O=C(NCc1ccccn1)c1ccc(Cl)c(S(=O)(=O)N2CCCCCC2)c1	11µM*	?	?	-17%	-22%	10%
Nc1nnc(Cc2ccc(F)cc2)s1	5%	10µM*	.	-1%	.	2%
CCc1ccc(-c2cc(C)no2)cc1S(=O)(=O)NCCN1CCC(C)CC1	?	?	-27%	-7%	?	8%
CCCCCCCCCC[n+]1cccc(C(=O)N(CC)CC)c1	0%	3.7µM*	.	2%	.	3.7µM*
Cc1cc(C)c(S(=O)(=O)NCc2nc3nc(C)cc(C)n3n2)c(C)c1	2%	-7%	-12%	-2%	-5%	12µM*
O=C(CNC(=O)c1ccccc1)OCC(=O)N1N=C(c2ccc(Cl)cc2)CC1c1ccco1 (stereo not given)	23%	?	.	.	.	3%
Cc1c(CCC(=O)N[C@@H](C)C(=O)O)c(=O)oc2cc3oc4c(c3cc12)CCCC4	11%	-3%	.	-5%	.	11%
O=c1[nH]nc(SCCS(=O)(=O)c2ccc(F)cc2)n1-c1ccc2c(c1)OCCO2	4%	6%	?	0%	1.6µM*	6%
Cc1ccc(-n2c(C)cc(C(=O)COC(=O)c3c(C)noc3C)c2C)cc1	0.32µM*	227%	.	-61%	.	389%
Cc1c(C)c2c(OCC(=O)NCc3ccncc3)cc3c(c2oc1=O)CCC(C)(C)O3	4%	?	i	9%	?	2.9µM*
COCCn1nnnc1C(C(C)C)N1CCC(Cc2ccccc2)CC1 (stereo not given)	-13%	?	i	-47%	-12%	10%
COc1ccc(CNC(=O)COc2cc3c(c4oc(=O)cc(C)c24)CCC(C)(C)O3)cc1OC	6.3µM*	10µM*	-8%	1%	-9%	7.4µM*
SMILES	HCV inhibitor	Pf growth 48h	VACV mCherry inh	NS1 inh	Vaccinia Venus	Pf growth 96h
O=C(CSc1nc(NS(=O)(=O)c2ccccc2)cc(=O)[nH]1)Nc1ccc(Cl)cc1	14%	9%	.	4%	.	?
CCOC(=O)[C@H]1[C@H]2COc3ccc(Cl)cc3[C@@H]2N2C(=O)c3cc(Br)ccc3NC(=O)[C@@]12C	?	?	i	.	-26%	?
CCOc1ccc(CCNc2ccc3nnc(-c4ccccc4)n3n2)cc1OCC	?	?	-2%	11%	-12%	4.7µM*
COc1ccc(C(c2nnnn2C2CCCC2)N2CCc3ccccc3C2)cc1OC (stereo not given)	-11%	3.7µM*	.	-32%	-18%	35%
N=C1C(c2nc3ccccc3c(=O)[nH]2)=C(O)CN1CCc1ccccc1	5%	.	-9%	-6%	?	6%
CN(C)c1nc(NCc2ccccc2)nc(N/N=C/c2ccc3c(c2)OCO3)n1	?	12µM*	-17%	-1%	-24%	?
O=C(N/N=C/c1ccc([N+](=O)[O-])o1)C(=O)Nc1ccc(C(=O)O)cc1	11%	2.3µM*	.	-1%	.	2.3µM*
CCOC(=O)C1CCN(S(=O)(=O)c2c(Cl)ccc3nonc23)CC1	.	-23%	.	-40%	.	2.3µM*
CC(=O)Nc1ccc(S(=O)(=O)NCCSc2ccccn2)cc1	-17%	-11%	-14%	1%	-13%	-21%
COc1cccc(C2=CC(c3ccc(OC)c(OC)c3)NC(=S)N2)c1 (stereo not given)	?	10µM*	.	5%	.	?
C/C=C\C=C/C(=O)Nc1cccc(C2=NOC3(C2)C[C@@H](C(N)=O)N(C(=O)c2ccc(Cl)cc2)C3)c1 (stereo not given in full)	-23%	?	i	-6%	-9%	?
CN1CCN(S(=O)(=O)c2ccc(Cc3ccc(S(=O)(=O)N4CCN(C)CC4)cc3)cc2)CC1	-4%	?	-15%	-6%	-14%	12µM*
CCOc1ccc(NC(=O)CN(C)C(=O)CC2CCCC2)cc1OCC	-8%	?	.	.	.	13µM*
CCCN(CC1CC1)C(=O)COC(=O)c1[nH]c(C)c(C(=O)OCC)c1C	?	.	.	-16%	.	12µM*
CCCCn1nc2cc(C(=O)N(CC)c3ccc(OC)cc3)ccc2c1OCC	?	?	i	1%	-22%	-17%
NNC(=O)C(=O)/C=C1\NC2(CCCC2)Cc2ccccc21	-10%	-4%	-15%	6%	1%	?
OC(CN1CCN(C(c2ccccc2)c2ccccc2)CC1)c1ccc(Br)cc1 (stereo not given)	?	.	.	4%	.	1.3µM*
Cc1ccc(S(=O)(=O)N(C)C)cc1NC(=O)CN1C(=O)NC(Cc2c[nH]c3ccccc23)C1=O (stereo not given)	2%	?	.	-3%	.	?
COc1ccccc1N1CCN(C(=O)C(=O)c2c(C)[nH]c3ccccc23)CC1	11%	-4%	.	-15%	.	?
CC1=C(C(=O)OC(C)C)C(c2cccc(F)c2)N2C(=O)C(C)SC2=N1 (stereo not given)	9%	12µM*	.	?	-20%	?
COc1cc(NC(=O)Cn2ncc3c(=O)oc4ccccc4c32)cc(OC)c1OC	.	.	-4%	.	-7%	.
Cc1ccc(C2=NN(C(=O)CCCC(=O)O)C(c3ccco3)C2)cc1 (stereo not given)	29%	?	-5%	4%	2%	2%
COc1ccc(-c2ccc3c(c2)S(=O)(=O)c2cccc(C(=O)NCCOc4ccccc4Cl)c2C3=O)cc1OC	?	.	?	.	7.9µM*	.
COc1ccc(C(=O)NCCNc2ccccc2[N+](=O)[O-])cc1	-2%	50%	.	-9%	.	21%
COc1cccc(NC(=O)Nc2cccn(Cc3ccc(C)cc3)c2=O)c1	11µM*	?	.	-1%	.	4%
CCCCn1c(C)cc(C)c(S(=O)(=O)c2ccccc2C)c1=O	-7%	.	-22%	5%	-16%	15µM*
Cc1cc(C(=O)CN2C(=O)c3ccccc3S2(=O)=O)c(C)n1C(C)C	-4%	89%	-10%	.	-13%	23%
